{
  "source": "PubChem BioAssay AID1117361",
  "about": "(Southern Research Institute, 2015)",
  "note": "The whole screen tested about 3,600 compounds, of which about 900 (25%) were called active. How the calls were made is not given here. The list is a sample of the results. Measured potencies and affinities stand elsewhere.",
  "data": [
    {"target": "Protein Tat (Human immunodeficiency virus type 1 group M subtype B (isolate HXB2)) (UniProt P04608)", "experiment": "inhibitors of Tat binding to TAR RNA, dose response, counter-screen for Vif-APOBEC3G degradation inhibitor project, biochemical, fluorescence polarization, FAM-labeled TAR RNA (AID 1117361)", "conditions": "outcome: at 100 µM (top of the series) unless noted; series mostly up to 100 µM; inhibition: at the top concentration", "values": [
      {"smiles": "Cc1ccc(Cn2ccc(NC(=O)c3cc(-c4cccc(Cl)c4)on3)n2)cc1", "inhibition": "9.55% (inactive)"},
      {"smiles": "COc1ccc(NC(=O)C2CCCNC2)cc1OCC(C)C", "note": "(stereo unspecified)", "outcome": "inactive"},
      {"smiles": "O=c1c2c(nc(NCCO)n1CC1CCCCC1)-c1ccccc1CC21CCCC1", "outcome": "inactive"},
      {"smiles": "CC(Sc1nnnn1C)C(=O)Nc1ccccc1-c1ccccc1", "note": "(stereo unspecified)", "inhibition": "2.7% (inactive)"},
      {"smiles": "CCOC(=O)CCC(=O)N1CCNC(=O)C1", "outcome": "inactive"},
      {"smiles": "CCNC(=O)c1ccc(-n2nc(C(F)(F)F)c3c2CCCC3)cc1", "inhibition": "1.35% (inactive)"},
      {"smiles": "CS(=O)(=O)c1ccc2nnn(OCC(=O)Nc3cccc(C#N)c3)c2c1", "outcome": "inactive"},
      {"smiles": "Cc1cccc2c1NC1(CCCC1)CC2C", "note": "(stereo unspecified)", "inhibition": "14% (inactive)"},
      {"smiles": "O=C(NCCCN1CCOCC1)C1CC(=O)N(CCc2ccccc2)C1", "note": "(stereo unspecified)", "outcome": "inactive"},
      {"smiles": "CCN(CC)c1ccc(NC(=O)c2c(C)noc2C)cc1", "outcome": "inactive"},
      {"smiles": "O=C(c1ccc2c(c1)[nH]c(=S)n1c3ccccc3nc21)N1CCN(c2cccc(Cl)c2)CC1", "inhibition": "4.12% (inactive)"},
      {"smiles": "COc1ccc(S(=O)(=O)N2CCC(C(=O)NCc3cccnc3)CC2)cc1Cl", "inhibition": "3.01% (inactive)"},
      {"smiles": "COc1cc(NC(=O)c2cc3nc(-c4ccccc4)cc(-c4ccccc4)n3n2)cc(OC)c1OC", "inhibition": "2.7% (inactive)"},
      {"smiles": "CC(=O)c1cccc(NC(=O)CC2Oc3ccc(C)cc3NC2=O)c1", "note": "(stereo unspecified)", "inhibition": "9.46% (inactive)"},
      {"smiles": "O=C(CCNS(=O)(=O)c1ccc(Cl)cc1)NCc1cccnc1", "outcome": "inactive"},
      {"smiles": "C=C(C)C1CC=C(C)/C(=N\\NC(=O)CCC(=O)Nc2ccc(C)c(C)c2)C1", "note": "(stereo unspecified)", "outcome": "inactive"},
      {"smiles": "O=c1c2c([nH]c3ccccc13)CCCCCC2", "inhibition": "3.38% (inactive)"},
      {"smiles": "CC(C)CCNC(=O)Cn1c2c(c(-c3ccccc3Cl)cc1=O)CCC2", "inhibition": "11.6% (inactive)"},
      {"smiles": "FC(F)(F)C1=Nc2cccc3cccc(c23)N1", "inhibition": "1.67% (inactive)"},
      {"smiles": "CCc1nc(-c2ccc(C)nc2OC)no1", "inhibition": "9.46% (inactive)"},
      {"smiles": "CS(=O)(=O)c1ccc(C(=O)Nc2nc(-c3ccco3)c(-c3ccco3)s2)cc1", "inhibition": "27.7% (inactive)"},
      {"smiles": "COc1ccc(NC(=O)CSc2nc3c(cc2C#N)CN(C)CC3)cc1", "inhibition": "7.68% (inactive)"},
      {"smiles": "O=S(=O)(N1CCOCC1)N1CCCN(S(=O)(=O)N2CCOCC2)CC1", "outcome": "inactive"},
      {"smiles": "Cc1c(C(=O)N2CCCCC2)nnn1-c1nonc1N", "inhibition": "7.01% (inactive)"},
      {"smiles": "CCOC(=O)N1CCC(N2C(=O)c3ccccc3C2Nc2ccccc2)CC1", "note": "(stereo unspecified)", "outcome": "inactive"},
      {"smiles": "COc1ccc(C(=O)n2nc(-c3ccc(Cl)cc3)nc2N)cc1OC", "inhibition": "13.6% (inactive)"},
      {"smiles": "COc1ccc(-c2noc(Cc3ccc(Cl)cc3)n2)cc1OC", "outcome": "inactive"},
      {"smiles": "Cc1cc(C)c2c(=N)c3ccccc3n(CCCCCCCCn3c4ccccc4c(=N)c4c(C)cc(C)nc43)c2n1", "outcome": "inactive"},
      {"smiles": "COc1cccc(OC)c1OCCCc1c(C)n[nH]c1C", "inhibition": "5.41% (inactive)"},
      {"smiles": "O=C(N/C(=C/c1ccc(Cl)cc1)c1nc2ccccc2[nH]1)c1ccco1", "inhibition": "4.05% (inactive)"},
      {"smiles": "COc1cccc(C(=O)Nc2nc3ccccc3[nH]2)c1", "inhibition": "10.9% (inactive)"}
    ]}
  ]
}
